Assay results published in PubChem BioAssay (NCATS).
Results filed as inconclusive are left out. Values without a mark were called inactive. The source made the active and inactive calls. Calls follow the shape of the dose curve; as a rule, active = well fitted inhibition curve with a large enough effect; inconclusive = small, poorly fitted or top-dose-only effect; inactive = no such curve, though single readings can be large or run the other way.

Assay: Primary qHTS for inhibitors of La Crosse Virus (LACV) - induced cell death in SH-SY5Y cells (AID 1508616);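 also: top concentration of the series differs between compounds; 0% = infected DMSO wells and 100% = uninfected DMSO wells; higher means more rescue of cells from virus-induced death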
Conditions: SH-SY5Y LACV cytopathicity rescue, ATP luminescence, 6 d; series mostly up to 4.29 µM; activity change: at the top concentration
Excerpt: Assay Provider: Karin Peterson Ph.D.
National Institute of Allergy and Infection Diseases, National Institute of Health
La Crosse Virus (LACV) is a California serogroup mosquito-borne arbovirus, family Peribunyaviridae, which is an endemic pathogen in North America and can induce a rare, life-threatening neurological disease in children. LACV was first isolated in the early 1960s, from a summer "rural encephalitis" case in La Crosse, Wisconsin, USA. Since then, LACV encephalitis cases have been found in more than twenty states, with most cases in the Mississippi and Ohio River basins. The life cycle of LACV is maintained between the vector, the eastern tree-hole mosquito Aedes triseriatus, and vertebrate hosts including eastern gray squirrels (Sciurus carolinensis) and chipmunks (Tamiasstriatus grinseus). […] Most LACV infections in humans are asymptomatic or induce mild clinical symptoms of fever, headache, lethargy and vomiting. However, in some cases LACV can cause severe neuroinvasive disease, including encephalitis, meningitis, and meningoencephalitis, requiring hospitalization. To date, there is neither a licensed vaccine nor a Food and Drug Administration (FDA) approved antiviral therapy available to prevent or treat LACV encephalitis. The primary treatment for viral encephalitis is palliative care due to the lack of therapeutics. In the current study, we conducted a screen of 4,096 FDA approved and bioactive small molecules against LACV, by screening for rescue of LACV-induced cell death in SH-SY5Y cells.
LACV-induced cytopathicity assay
SEQUENCE No. (1,2, 3, etc.); […] (e.g., Cells, Incubation, Reagent, etc.); VALUE and DESCRIPTION.
1. Reagent; 2 uL; Cell solution.
3. Compounds; 23nL; Compound library
4. Reagent; 12 uL; LACV virus
6. Reagent; 24 uL; ATPLite (PerkinElmer)
7. Time; 5 min; Room temperature
8. Detection; Luminescence; View
NOTES (numbers refer to sequence above)
1. Seed 6000 SH-SY5Y cells (ATCC CRL-2266) in 2 microL/well media (DMEM/F12 10% FBS, 1x L-Glutamine, 1x Pyruvate, 1x NEAA, 1x Pen/Strep) in 384-well assay plates (tissue culture treated, white, solid bottom).
2. Incubate at 37 degrees C with 5% CO2 for 24 hr.
3. Dispense 23 nL/well compounds in DMSO via pin transfer.
4. Dispense 12 microL/well of LACV (LACV/human/1978) in media at 0.01 MOI.
5. Incubate at for 6 days at 37C 5% CO2
6. Dispense 24 microL/well of ATPLite 1step Luminescence assay system (PerkinElmer).
7. Incubate for 5 min at room temperature.
8. Read luminescence signal (Viewlux plate reader, PerkinElmer). Data was normalized with DMSO control wells containing LACV as 0%, and DMSO control wells without virus as 100%.

SMILES	activity change	outcome
COc1cc(CC(C)N)cc(OC)c1OC (stereo not given)	-1.32% [at 9.63 µM]	
C[C@]12CCC(=O)C=C1CC[C@@H]1[C@H]3CC[C@](C)(O)[C@@]3(C)CC[C@@H]12	12.2% [at 8.54 µM]	
COP(=S)(OC)SCN1C(=O)c2ccccc2C1=O	14.4%	
CNCC(=O)c1ccc(O)c(O)c1	13.8%	
C[C@]12CCC(=O)C=C1CC[C@@H]1[C@@H]2CC[C@]2(C)C(=O)CC[C@@H]12	11.4%	
CC[N+]1(CC)CCC(OC(=O)C(O)(c2ccccc2)c2ccccc2)C1 (stereo not given)	17%	
C=CCN1C[C@H](C)N([C@H](c2ccc(C(=O)N(CC)CC)cc2)c2cccc(OC)c2)C[C@H]1C	16.9%	
CC(C)(C)NCC(O)c1ccccc1Cl (stereo not given)		inactive
c1ccc(N2CCNCC2)cc1	8.09%	
C[C@]12CC[C@H]3[C@@H](CCC4=CC(=O)CC[C@@H]43)[C@@H]1CC[C@@H]2OC(=O)CCC1CCCCC1	-14.1%	
Oc1ccc(Cl)cc1	1.09%	
O=C1OC(c2ccc(O)c(S(=O)(=O)O)c2)(c2ccc(O)c(S(=O)(=O)O)c2)c2c(Br)c(Br)c(Br)c(Br)c21	1.83%	
CC(=O)NC1CCSC1=O (stereo not given)	1%	
NNc1ccccc1	13.2%	
COc1ccc2c3c1O[C@H]1[C@H](O)CC[C@H]4[C@@H](C2)N(C)CC[C@@]341	3.78% [at 8.54 µM]	
CCCN(CCC)C(=O)Cc1c(-c2ccc(Cl)cc2)nc2ccc(Cl)cn12	-3.79%	
COc1ccc2c(c1OC)C(=O)O[C@H]2[C@@H]1c2cc3c(cc2CCN1C)OCO3		inactive
CCOP(=S)(OCC)Oc1ccc2c(C)c(Cl)c(=O)oc2c1	13.8%	
CCC1(c2ccccc2)C(=O)N(COC)C(=O)N(COC)C1=O	12.9%	
CCN(CC)CCc1c[nH]c2ccccc12	-4.92% [at 9.63 µM]	

SMILES	activity change	outcome
COP(=S)(OC)Oc1cc(Cl)c(Cl)cc1Cl	-7.04%	
c1ccc2c(c1)sc1ccccc12	-7.56%	
C[C@]12CC[C@H]3[C@@H](CCC4=CC(=O)CC[C@@H]43)[C@@H]1CC[C@@H]2OC(=O)CCc1ccco1	-7.55%	
C[C@]12CCC(=O)C=C1CC[C@@H]1[C@@H]2CC[C@@]2(C)[C@H]1CC[C@]2(C)O	60.5%	
COC1CC(=C(c2cccs2)c2cccs2)C[N+](C)(C)C1 (stereo not given)	44.7%	
C=C(C)[C@H]1CN[C@H](C(=O)O)[C@H]1CC(=O)O		inactive
CNC(C)(C)Cc1ccccc1	-3.9%	
C=CCC1(C(C)CC)C(=O)NC(=O)NC1=O (stereo not given)	5.4%	
CC(C)c1c(CN(C)C(C)Cc2ccccc2)n(C)n(-c2ccccc2)c1=O (stereo not given)	37.6%	
Nc1ccc([As](=O)(O)O)cc1	-1.28%	
O=C1CN=C(c2ccccc2)c2cc([N+](=O)[O-])ccc2N1	55.6%	
Clc1ccc(C(c2ccc(Cl)cc2)C(Cl)(Cl)Cl)cc1	6.64%	
Nc1nc(N)nc(NC2CC2)n1	-8.64%	
Cc1ncsc1CCCl		inactive
CN1C(=O)NC(=O)C(C)(C2=CCCCC2)C1=O (stereo not given)	-20.3%	
CCN(CCO)CCn1c(Cc2ccccc2)nc2c1c(=O)n(C)c(=O)n2C	37%	
CCC(CC)(CNC(=O)CCCO)c1cccc(OC)c1	-7.24%	
CC(C)(C)NCC(O)c1cc(Cl)c(N)c(C(F)(F)F)c1 (stereo not given)	-11.1%	
Nc1ccccc1	-0.269%	
COC(=O)C(Cl)C(=O)OC	-0.117%	
